{"source": "ChEMBL document CHEMBL3433997", "about": "“St. Jude Leishmania screening dataset” (2016)", "format_in_all_cases": "functional", "key": {"[1]": {"target": "Solute carrier family 2, facilitated glucose transporter member 1 (Homo sapiens) (UniProt P11166)", "sequence (P11166 whole entry)": "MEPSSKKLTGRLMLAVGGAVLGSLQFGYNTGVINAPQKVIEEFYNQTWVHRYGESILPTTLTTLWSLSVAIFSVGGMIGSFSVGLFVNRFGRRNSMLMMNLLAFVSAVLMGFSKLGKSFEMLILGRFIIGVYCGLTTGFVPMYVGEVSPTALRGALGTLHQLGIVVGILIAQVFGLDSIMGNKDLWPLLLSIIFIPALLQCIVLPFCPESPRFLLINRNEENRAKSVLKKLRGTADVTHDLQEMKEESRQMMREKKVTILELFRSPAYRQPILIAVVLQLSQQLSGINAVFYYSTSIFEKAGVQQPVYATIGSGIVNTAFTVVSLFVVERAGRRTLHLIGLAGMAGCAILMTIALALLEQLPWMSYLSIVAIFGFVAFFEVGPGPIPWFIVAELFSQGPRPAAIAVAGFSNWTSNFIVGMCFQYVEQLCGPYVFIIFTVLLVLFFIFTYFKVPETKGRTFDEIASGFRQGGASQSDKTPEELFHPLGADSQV", "assay": "ST_JUDE_LEISH: Cytotoxicity at 2uM final concentration against transgenic Leishmania Mexicana promastigotes LmGLUT1 that are glucose transport deficient and complemented with the human glucose transporter GLUT1. Activity is measured by DNA content using SYBR green in vitro"}, "[2]": {"target": "Hexose transporter 1 (Plasmodium falciparum) (UniProt O97467)", "assay": "ST_JUDE_LEISH: Cytotoxicity at 2uM final concentration against transgenic Leishmania Mexicana promastigotes LmPfHT that are glucose transport deficient and complemented with the Plasmodium falciparum hexose transporter. Activity is measured by DNA content using SYBR green in vitro"}, "[3]": {"target": "Glucose transporter (Leishmania mexicana) (UniProt O61059)", "assay": "ST_JUDE_LEISH: Cytotoxicity at 2uM final concentration against transgenic Leishmania Mexicana promastigotes LmGT2 that are glucose transport deficient and complemented with the L. Mexicana glucose transporter 2. Activity is measured by DNA content using SYBR green in vitro"}}, "data": [{"smiles": "CCN(CC)CCCC(C)N/C(=N\\c1ccccc1Br)Nc1ccc(C#N)cc1O", "note": "(stereo not drawn)", "values": [{"measurement": "inhibition", "setting": "[1]", "value": 1.03, "unit": "%"}, {"measurement": "inhibition", "setting": "[2]", "value": 0.06, "unit": "%"}, {"measurement": "inhibition", "setting": "[3]", "value": -1.67, "unit": "%"}]}, {"smiles": "Cc1[nH]c2ccc(NS(C)(=O)=O)cc2c1C1CCN(CCC2CCN(C(=O)/C=C/c3ccc(Cl)c(Cl)c3)CC2)CC1", "values": [{"measurement": "inhibition", "setting": "[1]", "value": -0.38, "unit": "%"}, {"measurement": "inhibition", "setting": "[2]", "value": -1.33, "unit": "%"}, {"measurement": "inhibition", "setting": "[3]", "value": -1.24, "unit": "%"}]}, {"smiles": "CCC[C@@H]([C@@H](CC1CCCCC1)C(=O)N[C@H](C(=O)Nc1nccs1)C(C)(C)SC)N(O)C=O", "values": [{"measurement": "inhibition", "setting": "[1]", "value": 9.33, "unit": "%"}, {"measurement": "inhibition", "setting": "[2]", "value": 8.98, "unit": "%"}, {"measurement": "inhibition", "setting": "[3]", "value": 8.5, "unit": "%"}]}, {"smiles": "Nc1nc(N)c2c(ccc3c2ccn3C2CCCCC2)n1", "values": [{"measurement": "inhibition", "setting": "[1]", "value": 24.3, "unit": "%"}, {"measurement": "inhibition", "setting": "[2]", "value": 36.6, "unit": "%"}, {"measurement": "inhibition", "setting": "[3]", "value": 25.7, "unit": "%"}]}, {"smiles": "O=C(c1ccc(O)c(-c2cc(Cl)cc(Cl)c2)c1)N1CCCC1", "values": [{"measurement": "inhibition", "setting": "[1]", "value": 1.89, "unit": "%"}, {"measurement": "inhibition", "setting": "[2]", "value": 0.9, "unit": "%"}, {"measurement": "inhibition", "setting": "[3]", "value": -0.96, "unit": "%"}]}, {"smiles": "COc1ccccc1-c1ccc2nnc(SCC(=O)Nc3ccc4c(c3)OCCO4)n2n1", "values": [{"measurement": "inhibition", "setting": "[1]", "value": 4.56, "unit": "%"}, {"measurement": "inhibition", "setting": "[2]", "value": 4.26, "unit": "%"}, {"measurement": "inhibition", "setting": "[3]", "value": 3.67, "unit": "%"}]}, {"smiles": "Cn1c(NC2CCN(CC3CCN(C(=O)/C=C/c4ccc(Cl)c(Cl)c4)CC3)CC2)nc2ccccc21", "values": [{"measurement": "inhibition", "setting": "[1]", "value": 49.9, "unit": "%"}, {"measurement": "inhibition", "setting": "[2]", "value": 13.8, "unit": "%"}, {"measurement": "inhibition", "setting": "[3]", "value": 81.9, "unit": "%"}]}, {"smiles": "O=C(c1c(-c2[nH]c3ccccc3c2C(=O)C(F)(F)F)[nH]c2ccccc12)C(F)(F)F", "values": [{"measurement": "inhibition", "setting": "[1]", "value": 1.75, "unit": "%"}, {"measurement": "inhibition", "setting": "[2]", "value": 0.78, "unit": "%"}, {"measurement": "inhibition", "setting": "[3]", "value": -1.45, "unit": "%"}]}, {"smiles": "O=C(/C=C/c1ccc(Cl)cc1)Nc1ccc2nc(CN3CCCC3)ccc2c1", "values": [{"measurement": "inhibition", "setting": "[1]", "value": 5.3, "unit": "%"}, {"measurement": "inhibition", "setting": "[2]", "value": 6.73, "unit": "%"}, {"measurement": "inhibition", "setting": "[3]", "value": 5.54, "unit": "%"}]}, {"smiles": "COc1cc(F)c2ncc(Cl)c(CCN3CCC(NCc4ccc5c(c4)NC(=O)CS5)CC3)c2c1", "values": [{"measurement": "inhibition", "setting": "[1]", "value": 15.1, "unit": "%"}, {"measurement": "inhibition", "setting": "[2]", "value": 18.3, "unit": "%"}, {"measurement": "inhibition", "setting": "[3]", "value": 8.82, "unit": "%"}]}, {"smiles": "CC(C)N1CCC(N(Cc2ccc(-c3ccc(C(F)(F)F)cc3)cc2)C(=O)Cn2c(CCc3cccc(F)c3F)nc(=O)c3cccnc32)CC1", "values": [{"measurement": "inhibition", "setting": "[1]", "value": 2.74, "unit": "%"}, {"measurement": "inhibition", "setting": "[2]", "value": 1.97, "unit": "%"}, {"measurement": "inhibition", "setting": "[3]", "value": 0.94, "unit": "%"}]}, {"smiles": "COc1cccc2cc(C(=O)N[C@@H](CC(C)C)C(=O)N[C@H](C=NN3CCCC3=O)Cc3ccccc3)oc12", "values": [{"measurement": "inhibition", "setting": "[1]", "value": 2.46, "unit": "%"}, {"measurement": "inhibition", "setting": "[2]", "value": 5.52, "unit": "%"}, {"measurement": "inhibition", "setting": "[3]", "value": 2.7, "unit": "%"}]}, {"smiles": "Cc1cccc(C)c1CNc1ccnc2cc(C#N)ccc12", "values": [{"measurement": "inhibition", "setting": "[1]", "value": 3.83, "unit": "%"}, {"measurement": "inhibition", "setting": "[2]", "value": 3.15, "unit": "%"}, {"measurement": "inhibition", "setting": "[3]", "value": 2.98, "unit": "%"}]}, {"smiles": "Cn1cccc1C(=O)NCC(CCNc1cc(=O)c2ccccc2[nH]1)NCc1cc(Br)cc(Br)c1", "note": "(stereo not drawn)", "values": [{"measurement": "inhibition", "setting": "[1]", "value": 0.88, "unit": "%"}, {"measurement": "inhibition", "setting": "[2]", "value": 2.6, "unit": "%"}, {"measurement": "inhibition", "setting": "[3]", "value": 1.58, "unit": "%"}]}, {"smiles": "CC1(CCc2ccccc2)N=C(N)N(Cc2ccccc2)C(=O)C1c1ccc(Cl)c(Cl)c1", "note": "(stereo not drawn)", "values": [{"measurement": "inhibition", "setting": "[1]", "value": 3.32, "unit": "%"}, {"measurement": "inhibition", "setting": "[2]", "value": 2.08, "unit": "%"}, {"measurement": "inhibition", "setting": "[3]", "value": 0.94, "unit": "%"}]}, {"smiles": "Cc1nc(-c2nc(NCc3ccc4c(c3)OCO4)ncc2-c2ccsc2)sc1C", "values": [{"measurement": "inhibition", "setting": "[1]", "value": -0.05, "unit": "%"}, {"measurement": "inhibition", "setting": "[2]", "value": -0.48, "unit": "%"}, {"measurement": "inhibition", "setting": "[3]", "value": 0.68, "unit": "%"}]}]}
